# Measured values: the supplement of paper PMC10849652
# About 7,900 targets were measured; listed, in parts, are those with a hit and a random draw of the rest. About 0.6% of all pairs of compound and target were hits. Values without a mark were called inactive.
# What was measured:
# Experiment in all cases: log2 fold change, soluble protein after heating vs DMSO (PISA); higher = thermal stabilisation; K562 cells, 10 uM, 30 min; active = over 0.2 and 3.5 SD of the protein, either way, in both replicates (recomputed)
# [1] = compound: COC1=CC=C(C=C1)CN2C=CC3=C2C=C(C=C3)C(=O)NO
# Summary of the method: (§1)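 K562 cells at 2×10^6 cells/mL were exposed to 10 μM compound for 30 min, then aliquots were heated for 3 min across 48°C-58°C, pooled, and extracted in PBS containing 0.5% NP-40 at 4°C. The supernatant after 21,000xg for 90 min was taken as soluble protein and measured by TMTpro 16plex LC-MS/MS with channel sums equalised. Thermal stability is reported relative to control samples, with values from duplicates. Fold changes are given on a log2 scale.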
# filanesib = compound: CON(C)C(=O)N1N=C(c2cc(F)ccc2F)S[C@@]1(CCCN)c1ccccc1 [filanesib]
# Summary of the method: as §1
# zotarolimus = compound: CO[C@H]1C[C@@H]2CC[C@@H](C)[C@@](O)(O2)C(=O)C(=O)N2CCCC[C@H]2C(=O)O[C@H]([C@H](C)C[C@@H]2CC[C@H](n3cnnn3)[C@H](OC)C2)CC(=O)[C@H](C)/C=C(\C)[C@@H](O)[C@@H](OC)C(=O)[C@H](C)C[C@H](C)/C=C/C=C/C=C/1C [zotarolimus]
# Summary of the method: as §1
# idasanutlin = compound: COc1cc(C(=O)O)ccc1NC(=O)[C@@H]1N[C@@H](CC(C)(C)C)[C@](C#N)(c2ccc(Cl)cc2F)[C@H]1c1cccc(Cl)c1F [idasanutlin]
# Summary of the method: as §1
# alisertib = compound: COc1cc(Nc2ncc3c(n2)-c2ccc(Cl)cc2C(c2c(F)cccc2OC)=NC3)ccc1C(=O)O [alisertib]
# Summary of the method: as §1
# [2] = compound: COc1cc2nc(-c3cc(F)ccc3O)nc(N[C@@H]3CNC[C@H]3C(C)(C)O)c2cc1OC
# Summary of the method: as §1
# gefitinib = compound: COc1cc2ncnc(Nc3ccc(F)c(Cl)c3)c2cc1OCCCN1CCOCC1 [gefitinib]
# Summary of the method: as §1
# [3] = compound: COc1cccc2cc(-c3nc([C@H]4CC[C@H](C(=O)O)CC4)n4ncnc(N)c34)[nH]c12
# Summary of the method: as §1
# lapatinib = compound: CS(=O)(=O)CCNCc1ccc(-c2ccc3ncnc(Nc4ccc(OCc5cccc(F)c5)c(Cl)c4)c3c2)o1 [lapatinib]
# Summary of the method: as §1
# pictilisib = compound: CS(=O)(=O)N1CCN(Cc2cc3nc(-c4cccc5[nH]ncc45)nc(N4CCOCC4)c3s2)CC1 [pictilisib]
# Summary of the method: as §1
# Chain of UniProt Q96E09 (Q96E09 whole entry, looked up): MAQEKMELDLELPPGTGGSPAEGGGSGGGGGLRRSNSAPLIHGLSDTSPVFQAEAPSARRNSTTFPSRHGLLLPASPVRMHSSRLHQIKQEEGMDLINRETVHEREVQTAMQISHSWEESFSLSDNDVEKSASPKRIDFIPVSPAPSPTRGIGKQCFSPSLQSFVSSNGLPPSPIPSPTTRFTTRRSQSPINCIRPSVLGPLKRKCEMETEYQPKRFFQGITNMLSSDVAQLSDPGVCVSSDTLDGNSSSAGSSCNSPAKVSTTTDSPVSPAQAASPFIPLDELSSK
# Chain of UniProt Q6IAN0 (Q6IAN0 whole entry, looked up): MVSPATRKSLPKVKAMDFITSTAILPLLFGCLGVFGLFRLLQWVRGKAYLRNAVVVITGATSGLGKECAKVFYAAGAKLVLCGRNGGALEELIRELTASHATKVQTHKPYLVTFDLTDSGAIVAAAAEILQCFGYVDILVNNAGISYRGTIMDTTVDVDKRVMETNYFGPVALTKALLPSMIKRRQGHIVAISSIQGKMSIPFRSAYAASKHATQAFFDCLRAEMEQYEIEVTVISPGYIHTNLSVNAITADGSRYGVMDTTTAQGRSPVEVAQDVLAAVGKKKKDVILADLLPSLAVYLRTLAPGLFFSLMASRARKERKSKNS
# Chain of UniProt P11182 (P11182 whole entry, looked up): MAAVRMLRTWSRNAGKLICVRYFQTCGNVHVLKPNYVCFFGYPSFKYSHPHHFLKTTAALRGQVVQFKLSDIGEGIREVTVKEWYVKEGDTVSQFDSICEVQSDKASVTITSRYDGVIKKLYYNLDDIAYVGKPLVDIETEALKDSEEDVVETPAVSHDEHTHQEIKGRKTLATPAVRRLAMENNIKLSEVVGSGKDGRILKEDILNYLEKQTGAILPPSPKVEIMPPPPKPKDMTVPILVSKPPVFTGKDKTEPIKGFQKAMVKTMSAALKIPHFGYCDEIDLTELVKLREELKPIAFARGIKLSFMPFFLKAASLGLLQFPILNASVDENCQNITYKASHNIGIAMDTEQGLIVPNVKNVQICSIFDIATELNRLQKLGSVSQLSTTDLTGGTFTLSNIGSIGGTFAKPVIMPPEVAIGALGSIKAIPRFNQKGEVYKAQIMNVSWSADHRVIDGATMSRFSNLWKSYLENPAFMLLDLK
# Chain of UniProt Q14203 (Q14203 whole entry, looked up): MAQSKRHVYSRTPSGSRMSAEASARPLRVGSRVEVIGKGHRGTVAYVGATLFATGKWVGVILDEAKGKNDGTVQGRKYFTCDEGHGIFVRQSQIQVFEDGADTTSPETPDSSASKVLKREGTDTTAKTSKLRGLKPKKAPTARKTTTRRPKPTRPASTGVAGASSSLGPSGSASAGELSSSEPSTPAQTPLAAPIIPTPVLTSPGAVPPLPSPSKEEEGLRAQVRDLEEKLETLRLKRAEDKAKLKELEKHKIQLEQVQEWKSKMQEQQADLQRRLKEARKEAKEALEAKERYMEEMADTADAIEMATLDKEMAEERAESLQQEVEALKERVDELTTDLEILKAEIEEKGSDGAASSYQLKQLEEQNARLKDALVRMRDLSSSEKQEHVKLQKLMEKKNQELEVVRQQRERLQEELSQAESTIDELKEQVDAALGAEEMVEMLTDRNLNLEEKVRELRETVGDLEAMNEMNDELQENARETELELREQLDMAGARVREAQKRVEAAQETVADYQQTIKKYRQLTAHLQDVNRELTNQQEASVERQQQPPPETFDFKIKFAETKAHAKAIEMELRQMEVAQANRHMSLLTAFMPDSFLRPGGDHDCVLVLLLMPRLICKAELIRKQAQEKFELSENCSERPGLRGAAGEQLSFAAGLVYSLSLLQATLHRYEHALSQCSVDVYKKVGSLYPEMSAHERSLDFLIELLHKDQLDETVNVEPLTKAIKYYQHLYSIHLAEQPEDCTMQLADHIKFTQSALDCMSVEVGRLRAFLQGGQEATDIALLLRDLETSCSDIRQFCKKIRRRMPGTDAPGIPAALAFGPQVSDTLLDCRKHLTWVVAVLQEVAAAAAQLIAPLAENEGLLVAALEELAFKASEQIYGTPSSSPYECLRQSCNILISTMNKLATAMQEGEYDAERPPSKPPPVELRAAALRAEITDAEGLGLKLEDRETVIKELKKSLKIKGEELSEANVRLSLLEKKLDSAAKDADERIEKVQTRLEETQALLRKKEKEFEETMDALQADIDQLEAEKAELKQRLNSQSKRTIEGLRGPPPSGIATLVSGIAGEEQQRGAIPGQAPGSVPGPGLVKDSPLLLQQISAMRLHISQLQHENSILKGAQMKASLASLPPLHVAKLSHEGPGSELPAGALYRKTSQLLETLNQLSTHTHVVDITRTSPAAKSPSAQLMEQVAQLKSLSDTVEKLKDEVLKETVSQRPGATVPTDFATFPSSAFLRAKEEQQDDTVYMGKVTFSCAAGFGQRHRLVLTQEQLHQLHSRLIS
# Chain of UniProt Q96A65 (Q96A65 whole entry, looked up): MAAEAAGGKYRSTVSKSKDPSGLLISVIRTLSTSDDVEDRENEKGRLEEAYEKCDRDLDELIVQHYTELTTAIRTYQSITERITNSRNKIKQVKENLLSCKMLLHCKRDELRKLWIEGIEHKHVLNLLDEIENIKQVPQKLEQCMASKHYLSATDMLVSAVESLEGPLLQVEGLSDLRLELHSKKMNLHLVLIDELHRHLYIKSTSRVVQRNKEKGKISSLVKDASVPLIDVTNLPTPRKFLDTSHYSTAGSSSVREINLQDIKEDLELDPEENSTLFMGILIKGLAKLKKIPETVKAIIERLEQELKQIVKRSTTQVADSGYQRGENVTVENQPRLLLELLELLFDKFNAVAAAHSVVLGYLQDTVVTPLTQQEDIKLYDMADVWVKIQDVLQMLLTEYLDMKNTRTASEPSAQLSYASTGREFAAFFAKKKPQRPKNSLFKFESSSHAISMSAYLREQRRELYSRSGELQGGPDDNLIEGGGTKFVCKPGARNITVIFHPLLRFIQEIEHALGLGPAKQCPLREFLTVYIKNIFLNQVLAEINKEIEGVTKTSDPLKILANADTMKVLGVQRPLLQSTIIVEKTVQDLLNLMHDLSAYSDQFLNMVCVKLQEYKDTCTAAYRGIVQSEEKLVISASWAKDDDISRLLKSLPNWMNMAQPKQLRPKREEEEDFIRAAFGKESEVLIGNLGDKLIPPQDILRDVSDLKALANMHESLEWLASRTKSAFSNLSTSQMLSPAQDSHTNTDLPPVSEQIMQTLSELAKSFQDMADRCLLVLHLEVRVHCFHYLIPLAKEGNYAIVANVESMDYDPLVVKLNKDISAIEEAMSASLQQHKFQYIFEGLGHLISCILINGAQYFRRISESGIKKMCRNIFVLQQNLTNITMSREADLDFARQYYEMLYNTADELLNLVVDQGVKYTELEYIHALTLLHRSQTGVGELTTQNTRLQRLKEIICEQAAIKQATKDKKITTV
# Chain of UniProt P60842 (P60842 whole entry, looked up): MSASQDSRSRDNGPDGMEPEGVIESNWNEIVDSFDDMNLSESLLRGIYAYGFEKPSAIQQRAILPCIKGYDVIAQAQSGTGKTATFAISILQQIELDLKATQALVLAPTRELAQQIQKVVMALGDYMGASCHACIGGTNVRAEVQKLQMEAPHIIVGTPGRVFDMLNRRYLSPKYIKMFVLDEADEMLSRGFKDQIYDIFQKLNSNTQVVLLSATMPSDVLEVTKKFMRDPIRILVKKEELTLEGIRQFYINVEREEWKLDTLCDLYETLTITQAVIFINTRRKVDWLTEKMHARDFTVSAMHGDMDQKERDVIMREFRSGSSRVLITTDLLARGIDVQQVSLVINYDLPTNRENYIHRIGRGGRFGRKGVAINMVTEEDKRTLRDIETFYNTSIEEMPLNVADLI
# Chain of UniProt Q7Z2Z2 (Q7Z2Z2 whole entry, looked up): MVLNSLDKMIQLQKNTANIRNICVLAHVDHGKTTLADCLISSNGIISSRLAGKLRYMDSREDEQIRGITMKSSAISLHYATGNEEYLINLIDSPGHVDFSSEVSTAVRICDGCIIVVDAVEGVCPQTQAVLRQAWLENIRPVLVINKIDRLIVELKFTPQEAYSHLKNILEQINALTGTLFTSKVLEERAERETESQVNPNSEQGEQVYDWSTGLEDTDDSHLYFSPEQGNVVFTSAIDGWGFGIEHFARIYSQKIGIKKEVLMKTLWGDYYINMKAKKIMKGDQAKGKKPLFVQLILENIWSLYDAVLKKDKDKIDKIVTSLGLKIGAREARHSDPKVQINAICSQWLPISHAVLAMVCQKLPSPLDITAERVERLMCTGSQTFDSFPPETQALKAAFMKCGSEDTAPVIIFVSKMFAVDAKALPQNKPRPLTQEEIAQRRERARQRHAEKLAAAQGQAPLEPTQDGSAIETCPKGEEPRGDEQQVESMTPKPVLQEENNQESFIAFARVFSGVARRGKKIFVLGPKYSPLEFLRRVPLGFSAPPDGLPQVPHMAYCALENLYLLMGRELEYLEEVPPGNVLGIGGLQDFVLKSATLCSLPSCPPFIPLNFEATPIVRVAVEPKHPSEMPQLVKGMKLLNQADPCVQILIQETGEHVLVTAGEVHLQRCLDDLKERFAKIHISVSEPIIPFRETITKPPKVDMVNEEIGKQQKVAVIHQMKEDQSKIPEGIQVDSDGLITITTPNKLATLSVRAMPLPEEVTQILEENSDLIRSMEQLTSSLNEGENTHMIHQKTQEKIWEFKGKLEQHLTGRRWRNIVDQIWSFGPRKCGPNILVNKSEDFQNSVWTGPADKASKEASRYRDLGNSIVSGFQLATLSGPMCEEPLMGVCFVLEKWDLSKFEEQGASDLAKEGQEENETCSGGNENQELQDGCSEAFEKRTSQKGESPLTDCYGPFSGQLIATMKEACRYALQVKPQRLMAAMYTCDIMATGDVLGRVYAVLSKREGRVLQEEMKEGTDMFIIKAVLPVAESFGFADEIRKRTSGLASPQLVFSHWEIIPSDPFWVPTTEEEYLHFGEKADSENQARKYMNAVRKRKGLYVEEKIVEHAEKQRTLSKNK
# Chain of UniProt Q9H773 (Q9H773 whole entry, looked up): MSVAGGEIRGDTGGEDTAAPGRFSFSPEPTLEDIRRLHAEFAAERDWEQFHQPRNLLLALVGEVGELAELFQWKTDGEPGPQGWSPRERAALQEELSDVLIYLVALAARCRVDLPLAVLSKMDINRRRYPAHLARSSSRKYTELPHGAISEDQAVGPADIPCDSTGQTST
Target,log2 fold change [1],log2 fold change (filanesib),log2 fold change (zotarolimus),log2 fold change (idasanutlin),log2 fold change (alisertib),log2 fold change [2],log2 fold change (gefitinib),log2 fold change [3],log2 fold change (lapatinib),log2 fold change (pictilisib)
ERCC2 (UniProt P18074),-0.024,0.018,0.068,0.063,0.001,-0.061,-0.03,-0.021,0.049,0.042
DHPS (UniProt P49366),0.268 (active),-0.024,-0.001,0.03,-0.033,-0.047,-0.018,0.063,0.05,0.024
EPHX2 (UniProt P34913),-0.019,-0.096,-0.017,-0.089,-0.053,-0.009,0,0.055,-0.041,0.062
CUX1 isoform 2 (UniProt Q13948),-0.095,0.077,-0.007,-0.043,0.012,-0.062,-0.029,0.074,0.009,0.018
EGLN1 (UniProt Q9GZT9),-0.361 (active),-0.07,-0.022,-0.004,0.018,0.018,0.022,-0.074,0.01,0.009
DHCR24 (UniProt Q15392),0.061,-0.074,0.013,-0.087,-0.123,0.047,1.05 (active),-0.038,0.711,0.055
FAM114A2 (UniProt Q9NRY5),0,-0.131,-0.01,-0.036,-0.038,-0.093,0.002,0.035,-0.009,-0.02
DBT (UniProt P11182),0.009,0.012,0.007,0.015,0.003,-0.006,-0.021,0.039,0.004,0.052
DNTTIP2 (UniProt Q5QJE6),-0.095,0.217,0.061,0.267,-0.072,-0.09,-0.014,-0.002,0,0.008
FAM122A (UniProt Q96E09),-0.05,-0.004,-0.038,0.017,-0.068,-0.053,0.019,0.005,0.018,0.092
DCTN1 isoform 4 (UniProt Q14203),-0.007,0.047,0.095,0.012,-0.045,0.007,0.042,-0.083,-0.007,-0.135
DMAC1 (UniProt Q96GE9),-0.121,0.04,-0.04,-0.339,-0.174,-0.111,-0.074,0.145,0.053,0.038
DNAAF2 (UniProt Q9NVR5),0.009,-0.012,0.016,-0.033,0.005,0.015,0.035,0.062,-0.026,0.232
DNM2 (UniProt P50570),-0.022,-0.107,0.016,-0.078,-0.073,0.099,0.002,0.023,-0.026,0.021
EFL1 (UniProt Q7Z2Z2),-0.021,-0.069,0.022,-0.071,-0.013,0.042,0.019,0.033,-0.034,-0.016
"EED, A0A5F9ZI63",0.008,0.115,-0.01,0.08,-0.097,0.032,0.006,0.018,0.091,-0.163

Target,log2 fold change [1],log2 fold change (filanesib),log2 fold change (zotarolimus),log2 fold change (idasanutlin),log2 fold change (alisertib),log2 fold change [2],log2 fold change (gefitinib),log2 fold change [3],log2 fold change (lapatinib),log2 fold change (pictilisib)
EIF3J (UniProt O75822),-0.067,-0.086,0.007,-0.042,-0.018,0.079,-0.004,-0.057,-0.057,-0.04
ECPAS (UniProt Q5VYK3),0.004,-0.004,0.033,-0.127,-0.001,0.055,-0.007,-0.087,-0.033,0.005
EXOC4 (UniProt Q96A65),0.029,0.009,0.065,-0.052,-0.002,0.164,0.002,-0.086,0.008,-0.059
FAM83D (UniProt Q9H4H8),-0.009,0.062,0.051,-0.109,-0.135,0.018,0.05,-0.034,0.021,-0.136
DNAJC7 (UniProt Q99615),0.037,-0.025,0.07,-0.043,-0.044,-0.031,0.068,-0.031,0,0.014
DTWD2 (UniProt Q8NBA8),-0.229,0.307,-0.036,-0.073,0.069,-0.18,-0.159,0.002,0.151,-0.042
DBNL isoform 3 (UniProt Q9UJU6),0.096,0.006,-0.018,0.02,0.025,-0.002,0.021,-0.016,0.016,0.027
CTSA (UniProt P10619),0.01,-0.111,-0.024,0.015,0.029,0.023,0.1,0.065,0.045,0.038
ELOC (UniProt Q15369),0.007,0.04,0.096,-0.009,-0.009,0.033,-0.006,0.011,-0.002,0.105
EIF4A1 (UniProt P60842),0.061,-0.11,-0.009,-0.075,-0.004,-0.01,0.004,-0.027,0.016,-0.088
DCTPP1 (UniProt Q9H773),0.023,-0.02,0.083,-0.061,-0.067,-0.091,0,0.038,-0.058,-0.05
CYB561A3 isoform 2 (UniProt Q8NBI2),-0.026,-0.073,0.011,-0.066,0.041,0.023,-0.06,0.088,-0.019,0.263
ELOVL1 (UniProt Q9BW60),-0.103,-0.139,-0.051,-0.051,0.032,-0.084,-0.087,0.032,-0.078,-0.046
DBR1 (UniProt Q9UK59),0.051,0.036,-0.003,0.015,-0.018,0.017,-0.049,0.054,-0.021,-0.064
FAM118A (UniProt Q9NWS6),0.213,-0.15,0.032,-0.323,0.383,0.023,0.022,-0.044,0,0.207
DHRS7B (UniProt Q6IAN0),0.012,0.03,-0.058,-0.03,0.012,0.335 (active),0.056,-0.025,0.109,-0.143
